# What was measured:
# Test in all cases: yeast three-hybrid, YBZ-1, SC-Leu-His + 0.5 mM 3-AT, 4 days
# Details in all cases: tags: N-Gal4 AD-HA kept; label: inside an RPR1-promoter hybrid RNA with tandem MS2 sites; ssRNA
# [1] = biological target: PUM1 PUF domain R3-WCM (Homo sapiens, UniProt Q14671 828-1176, C935W;R936C;Q939M)
# Summary of the method: (§1)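 Sequencing with Illumina followed PCR amplification of the repeat regions from transformants grown four days on SC-Leu (input) or SC-Leu-His + 0.5 mM 3-AT (selection). The transformants were strain YBZ-1 with a LexA–MS2 coat fusion and a HIS3 reporter, carrying Pumilio-1 PUF domain libraries and matching RNA elements. The interaction score is the log change in variant frequency from input to selection, computed in log2 with a pseudocount of 1 for absent variants.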
# [2] = biological target: PUM1 PUF domain R3-GYD (Homo sapiens, UniProt Q14671 828-1176, C935G;R936Y;Q939D)
# Summary of the method: as §1
# [3] = biological target: PUM1 PUF domain R1-KDL (Homo sapiens, UniProt Q14671 828-1176, S863K;R864D;Q867L)
# Summary of the method: as §1
# [4] = biological target: PUM1 PUF domain R3-RRM (Homo sapiens, UniProt Q14671 828-1176, C935R;Q939M)
# Summary of the method: as §1
# [5] = biological target: PUM1 PUF domain R5-CAR (Homo sapiens, UniProt Q14671 828-1176, R1008A;Q1011R)
# Summary of the method: as §1
# [6] = biological target: PUM1 PUF domain R8-PFQ (Homo sapiens, UniProt Q14671 828-1176, N1122P;Y1123F)
# Summary of the method: as §1
# [7] = biological target: T1, PUM1 PUF domain R6-CWG (Homo sapiens, UniProt Q14671 828-1176, N1043C;Y1044W;Q1047G)
# T1 sequence: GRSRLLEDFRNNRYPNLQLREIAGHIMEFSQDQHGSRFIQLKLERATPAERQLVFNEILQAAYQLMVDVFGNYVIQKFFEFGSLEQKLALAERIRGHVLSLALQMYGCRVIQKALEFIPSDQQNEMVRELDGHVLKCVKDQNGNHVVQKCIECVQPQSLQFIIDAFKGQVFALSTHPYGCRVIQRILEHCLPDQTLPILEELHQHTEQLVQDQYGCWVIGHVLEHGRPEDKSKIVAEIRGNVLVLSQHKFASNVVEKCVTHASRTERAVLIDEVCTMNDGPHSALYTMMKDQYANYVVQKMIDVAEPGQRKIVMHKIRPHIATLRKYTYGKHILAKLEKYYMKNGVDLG
# Summary of the method: as §1
# [8] = biological target: PUM1 PUF domain R4-WAR (Homo sapiens, UniProt Q14671 828-1176, N971W;H972A;Q975R)
# Summary of the method: as §1
# [9] = biological target: PUM1 PUF domain R8-RRP (Homo sapiens, UniProt Q14671 828-1176, N1122R;Y1123R;Q1126P)
# Summary of the method: as §1
# [10] = biological target: PUM1 PUF domain R1-HGR (Homo sapiens, UniProt Q14671 828-1176, S863H;R864G;Q867R)
# Summary of the method: as §1
sequence,measurement,setting,value
GGCUAGAACUAGUGGAUCCCCCGGCGCCCGGCGGCUCGAGCCCGGGUAAGUGUAAGUAGUCUGCAUGCCGCCGGGCGCCAUGCCUGCAGGUCGACUCUAGAAAACAUG,binding signal,[1],4.19 log2 enrichment (interaction score)
same,binding signal,[2],5.08 log2 enrichment (interaction score)
GGCUAGAACUAGUGGAUCCCCCGGCGCCCGGCGGCUCGAGCCCGGGUAAGUGUAAAUCGUCUGCAUGCCGCCGGGCGCCAUGCCUGCAGGUCGACUCUAGAAAACAUG,binding signal,[3],0.72 log2 enrichment (interaction score)
GGCUAGAACUAGUGGAUCCCCCGGCGCCCGGCGGCUCGAGCCCGGGUAAGUGUAAUUAGUCUGCAUGCCGCCGGGCGCCAUGCCUGCAGGUCGACUCUAGAAAACAUG,binding signal,[4],3.06 log2 enrichment (interaction score)
GGCUAGAACUAGUGGAUCCCCCGGCGCCCGGCGGCUCGAGCCCGGGUAAGUGUCAAUAGUCUGCAUGCCGCCGGGCGCCAUGCCUGCAGGUCGACUCUAGAAAACAUG,binding signal,[5],4.28 log2 enrichment (interaction score)
GGCUAGAACUAGUGGAUCCCCCGGCGCCCGGCGGCUCGAGCCCGGGUAAGUGUAAAUAGUCUGCAUGCCGCCGGGCGCCAUGCCUGCAGGUCGACUCUAGAAAACAUG,binding signal,[6],2.66 log2 enrichment (interaction score)
same,binding signal,[7],3.03 log2 enrichment (interaction score)
same,binding signal,[8],1.01 log2 enrichment (interaction score)
same,binding signal,[9],2.63 log2 enrichment (interaction score)
GGCUAGAACUAGUGGAUCCCCCGGCGCCCGGCGGCUCGAGCCCGGGUAAGUGUACAUAGUCUGCAUGCCGCCGGGCGCCAUGCCUGCAGGUCGACUCUAGAAAACAUG,binding signal,[8],3.19 log2 enrichment (interaction score)
GGCUAGAACUAGUGGAUCCCCCGGCGCCCGGCGGCUCGAGCCCGGGUAAGCGUAAAUAGUCUGCAUGCCGCCGGGCGCCAUGCCUGCAGGUCGACUCUAGAAAACAUG,binding signal,[6],3.59 log2 enrichment (interaction score)
same,binding signal,[9],4.45 log2 enrichment (interaction score)
GGCUAGAACUAGUGGAUCCCCCGGCGCCCGGCGGCUCGAGCCCGGGUAAGUGUAAAUUGUCUGCAUGCCGCCGGGCGCCAUGCCUGCAGGUCGACUCUAGAAAACAUG,binding signal,[10],2.93 log2 enrichment (interaction score)
same,binding signal,[3],3.53 log2 enrichment (interaction score)
GGCUAGAACUAGUGGAUCCCCCGGCGCCCGGCGGCUCGAGCCCGGGUAAGUGAAAAUAGUCUGCAUGCCGCCGGGCGCCAUGCCUGCAGGUCGACUCUAGAAAACAUG,binding signal,[7],4.54 log2 enrichment (interaction score)
